# Results from the supplement of paper PMC5499739.
# The full ranking holds about 16,000 sequences; the median of “Z-score” is about -0.37, and the highest 2% start at about 3.1. This is one part of a sample in which the highest values are shown more often than they occur.
# Tested on: RBM10 RRM1-ZnF-RRM2 (GST-tagged construct)
# Experiment: RNAcompete 7-mer binding Z-score; higher = stronger binding preference
# Method: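 RNAcompete: 20 pmol GST-tagged RBM10 RNA-binding constructs were incubated with a designed RNA pool of about 241,000 sequences up to 41 nt (1.5 nmol) on glutathione beads for 30 min at 4 °C and washed. Bound RNAs were identified by microarray hybridisation. Each RNA 7-mer is scored by a one-sided Z-score of its enrichment, computed over probes that contain the 7-mer within longer pool sequences.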
row,Sequence,RNAcompete 7-mer binding Z-score
1,UCUCGGA,-0.329
2,UAUCUAC,-0.548
3,UGGUGGA,2.74
4,AGUAGGA,3.08
5,AGGUGGG,3.44
6,GGGCGAC,1.94
7,CGCGUGG,1.41
8,GGAAAUC,0.931
9,GUUUUGU,0.024
10,UCUGAUC,-0.876
11,GCGGGAA,2.5
12,AAUGGGC,2.92
13,GCAAGUG,0.709
14,GGGGAAA,3.02
15,GGUGCGA,1.58
16,AAGGGGA,4.44
17,AGUCUGU,-0.482
18,GUGCUAG,0.268
19,CUACUAU,-0.657
20,ACCAUUG,-0.584
21,AGUGGCA,1.68
22,CGGGUAU,1.39
23,GCUAAUA,-0.282

row,Sequence,RNAcompete 7-mer binding Z-score
1,UCUAGCA,-0.712
2,GAAGGGU,4.15
3,GCAUUUA,-0.661
4,CAGGGAA,3.07
5,GACGAGA,0.691
6,UUCGGCU,-0.61
7,AAGGUAG,3.82
8,CCCCUCG,-0.573
9,UGGAGGG,4.26
10,AUUAAUA,-0.544
11,UCAGCGU,-0.26
12,GAGCGGC,1.42
13,UGGGAGA,2.56
14,GUCCGCA,-0.672
15,GGGCAGG,3.39
16,AAAGGAC,2.6
17,UAAGGGG,3.11
18,AUUGGGA,2.99
19,UUCAAUA,-0.151
20,CAAAGAU,-0.282
21,CGGGAAG,2.07
22,UUAGGGG,2.07
23,GAGGAAA,2.2

row,Sequence,RNAcompete 7-mer binding Z-score
1,GGGUGAA,3.66
2,CAGGGGA,2.8
3,GAUGGGU,3.01
4,UCGUUCA,-0.508
5,UCGGAAC,0.0532
6,UGUGGAA,1.47
7,AGGGGGA,2.14
8,ACGGGAU,1.88
9,AAUAGGG,3.5
10,GGAAAAA,1.95
11,GGGGAGG,3.33
12,GUCUCUC,-0.719
13,UGAUAUA,-0.366
14,AGGAGGC,1.72
15,AAGUGGU,1.6
16,GGAAGGU,3.94
17,AUAGGAG,2.27
18,CAGGUAG,2.68
19,CAGGGGU,2.91
20,UUGGGAG,2.51
21,CGAUUUA,-0.704
22,UGGGGUU,2.78
23,AAGGAAU,2.34

row,Sequence,RNAcompete 7-mer binding Z-score
1,GUGGAAG,3.47
2,UCCCCAA,-0.639
3,AGACCGG,-0.366
4,GGAGGUU,2.23
5,GUCAGUU,-0.289
6,AGGAUAG,2.21
7,GUGUUCA,-0.442
8,GAGGUAA,2.53
9,UGUAGGG,3.34
10,AGUAUUG,0.024
11,GUAGGUA,2.25
12,GGGUGAU,3.16
13,CCGUUGG,0.228
14,UAGGGGC,2.34
15,AGGGGUU,2.42
16,UGGUAGG,3.16
17,AUUCCGG,-0.559
18,CAUCCCA,-0.486
19,AGGAAUG,2.07
20,CCUACGG,-0.446
21,CUCAACA,-0.704
22,CGGAGGU,2.46
23,UCAGCUU,-0.905

row,Sequence,RNAcompete 7-mer binding Z-score
1,GGAACGG,4.03
2,GGGCGGU,2.58
3,GGGCUGC,1.14
4,GAGGUGG,3.37
5,AUCCCUC,-0.759
6,AGGAGGA,2.22
7,GGUGGAA,3.71
8,GAACGGU,1.56
9,CGCCUGG,-0.482
10,ACUGGGG,1.58
11,UGGAGGA,2.95
12,GGGUACU,2.05
13,GAGCGAG,3.3
14,AGGAGUG,2.8
15,GGAUAGG,4.1
16,ACAGAUC,-0.508
17,UAGGGAG,3.15
18,GCGGGGU,3.77
19,GUGGGUC,2.4
20,GUAGGAC,1.86
21,ACGAGGU,1.36
22,UAAGGAG,1.9
23,ACAGGGU,3.11

row,Sequence,RNAcompete 7-mer binding Z-score
1,GGUUAGU,1.6
2,AGCAACG,0.359
3,AUGGGAU,3.25
4,AAUAGAG,0.742
5,CAUUUCU,-0.872
6,AGUCGCG,-0.0634
7,GGGAGUG,3.84
8,ACAGGGG,3.19
9,UGUGGGC,1.83
10,ACUUGGU,-0.267
11,GUGGGAG,3.99
12,CACGAAA,-0.366
13,CAUGCUU,-0.861
14,ACGGGUA,2.22
15,UGUUUUU,-0.46
16,UGGGAUG,3.22
17,UGCAUAU,-0.49
18,CCGGACC,-0.712
19,CGAGAGG,1.46
20,CGGGUUG,2.32
21,AGGGAAG,4.36
22,AUAGGGC,2.14
23,UGAGCAU,-0.0634

row,Sequence,RNAcompete 7-mer binding Z-score
1,AAGGGCA,3.44
2,GCGGGUG,2.75
3,AAGGAUA,2.92
4,CAGGGAU,2.41
5,AAUGCGA,0.286
6,CUGGGGC,0.956
7,GAGGGAU,3.31
8,CGAGGAU,1.1
9,GUGAGGC,1.86
10,GGCGGCA,1.12
11,CGGGGAA,2.76
12,UCGAGUU,-0.482
13,UUGUGUG,0.0604
14,AGGAGGG,3.31
15,CUAUCGA,-0.781
16,GCGACGC,-0.253
17,AUGGGGA,4.23
18,AAAAUGG,2.68
19,GGGUAUC,2.16
20,AGGCCUC,-0.828
21,UAUGGGC,1.64
22,CCCCCCA,-0.38
23,UCGGGAG,1.18

row,Sequence,RNAcompete 7-mer binding Z-score
1,AGUCGCA,-0.122
2,GAAAUCU,-0.46
3,ACUAUAU,-0.544
4,AACCCUU,-1.03
5,GGUGUGG,3.86
6,AAGGAAA,3.21
7,AGGGUAA,4.77
8,CUGGGAA,1.36
9,GAGGAUA,2
10,CAAUGCA,-0.362
11,AAGGUGU,2.26
12,GGAUCAA,1.19
13,CGCAAGG,0.341
14,CGUAUGU,-0.337
15,ACAGGAG,2.7
16,CUUCCAU,-0.799
17,UUGCUGA,-0.486
18,GGGUUAG,4.04
19,UGGUAAG,1.73
20,CGGAUCA,0.578
21,GGGUGCG,2.85
22,UAGGGAA,3.46
